Compound activity deposited in PubChem BioAssay by National Center for Advancing Translational Sciences (NCATS).
PI5P4Ka inh: inhibitors of human PI5P4K alpha; max response, %; 1.2% of 330,000 active; PI5P4Kalpha enzyme, ADP-Glo luminescence, 60 min; stronger effect = lower value; active means max response of -50% or lower; inconclusive means between -30% and -50%; inactive means -30% or higher; further: value at the top dose of about 77 µM; on the % scale 0 is the no-effect control and ±100 the full control effect
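Compounds were pin-transferred onto PI5P4Kalpha and substrate in HEPES pH 7.4 buffer with EGTA, CHAPS and 5% DMSO. ATP (5 microM final) started the reaction, which ran 60 minutes at room temperature before ADP-Glo detection.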
POLI inh: DNA polymerase iota (human) inhibition; AID 588590; Potency, µM (highest dose often 115 µM), inactives show top-dose activity, negative = inhibition, usual class: inhibitors; Q9UNA4; Pol iota fluorescent replication assay, 10 min; 1% of 390,000 active; further: potency means the concentration at half of the fitted maximal effect
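Pol iota at 10 nM preincubated 15 min with compounds at room temperature; reaction started with fluorescent substrate, 50 nM final. Fluorescence read kinetically at 0 and 10 min; buffer-only wells as negative control.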
Pol beta inh: blocks human DNA polymerase beta activity; P06746; Pol beta primer extension/strand displacement, fluorescence kinetic; Potency, µM (doses to about 114 µM), inactives show top-dose activity change, negative = inhibition, most hits filed as inhibitors; 1.3% of 340,000 active; further: potency means the concentration at half of the fitted maximal effect; on the % scale 0 is the no-effect control and ±100 the full control effect
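Pol beta (10 nM) and compounds were preincubated 15 min at room temperature, then 50 nM substrate (final) started primer extension/strand displacement. Reads were taken at 0 and 10 min; concentration-response data were fitted to a four-parameter Hill equation.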
Pol eta inh: blocks human DNA polymerase eta activity; Q9Y253; recombinant Pol eta, fluorescent DNA replication assay; Potency, µM (titrated, usually from 114 µM), for the others: at the top dose activity change, negative = inhibition, hits mostly inhibitors; 1.2% of 390,000 active; AID 588591; further: potency means the concentration at half of the fitted maximal effect; on the % scale 0 is the no-effect control and ±100 the full control effect
Target sequence (Q9Y253 whole entry, looked up): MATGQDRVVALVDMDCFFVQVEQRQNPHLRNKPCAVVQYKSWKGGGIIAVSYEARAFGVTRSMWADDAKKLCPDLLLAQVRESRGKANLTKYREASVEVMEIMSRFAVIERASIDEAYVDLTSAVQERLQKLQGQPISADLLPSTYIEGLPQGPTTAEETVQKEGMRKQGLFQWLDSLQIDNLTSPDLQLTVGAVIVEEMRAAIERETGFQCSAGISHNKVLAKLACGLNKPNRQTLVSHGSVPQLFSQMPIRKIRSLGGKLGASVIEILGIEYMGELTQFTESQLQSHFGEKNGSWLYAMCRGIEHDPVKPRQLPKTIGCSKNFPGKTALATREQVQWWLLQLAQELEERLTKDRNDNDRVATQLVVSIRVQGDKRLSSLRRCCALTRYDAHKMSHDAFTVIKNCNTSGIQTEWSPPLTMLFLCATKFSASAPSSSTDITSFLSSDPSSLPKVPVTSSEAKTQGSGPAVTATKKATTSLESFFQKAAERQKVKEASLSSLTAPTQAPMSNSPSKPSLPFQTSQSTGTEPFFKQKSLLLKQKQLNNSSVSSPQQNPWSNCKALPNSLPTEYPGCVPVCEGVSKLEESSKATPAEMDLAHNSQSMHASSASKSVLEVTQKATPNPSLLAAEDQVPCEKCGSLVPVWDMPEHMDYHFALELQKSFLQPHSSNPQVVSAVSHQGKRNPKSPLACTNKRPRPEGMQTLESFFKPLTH
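Fluorescent replication assay: 50 nM final substrate added after a 15 min room-temperature compound preincubation with 10 nM enzyme. Signal taken at 0 min and again at 10 min.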
Pol kappa inh: DNA polymerase kappa (human) inhibition | Q9UBT6 | purified Pol kappa, fluorescent DNA synthesis assay, 10 min | Potency, µM (highest dose often 107 µM), for inactives: at the top dose activity, negative = inhibition, hits mostly inhibitors | 0.53% of 400,000 active | AID 588579; further: potency means the concentration at half of the fitted maximal effect; on the % scale 0 is the no-effect control and ±100 the full control effect
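Here, compound and 10 nM enzyme are combined for 15 min at room temperature; adding 50 nM substrate (final) starts DNA synthesis, tracked by fluorescence at 0 and 10 min against buffer-only wells.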
WRN helicase inh: WRN helicase (human) inhibition. WRN helicase unwinding, fluorescent forked duplex, kinetic. Q14191. AID 651768. 0.46% of 360,000 active. Potency, µM (top dose mostly 114 µM), inactives show top-dose activity change, negative = inhibition, most hits filed as inhibitors; further: potency means the concentration at half of the fitted maximal effect; on the % scale 0 is the no-effect control and ±100 the full control effect; nearly all actives have a fitted effect of over 55% in size
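WRN at 20 nM final was preincubated with compound for 15 min at room temperature; reaction started with 100 nM forked duplex oligonucleotide carrying fluorophore and quencher plus 2 mM ATP (final). Unwinding followed kinetically by red fluorescence (ex 525/em 598 nm).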
Numbers without * were called inactive; ? = inconclusive; · = no result shown; [ ] = remark or other dose. Hits are enriched below; roughly 2.8% of the tested compounds scored in any of these assays. Unless noted, the call rests on the fitted dose curve; in most records, active means well fitted curve in the direction sought with a large enough effect; inconclusive means small, poorly fitted or top-dose-only effect, or another doubt; inactive means no such curve, though single readings can be large; an effect the other way counts as inactive or inconclusive.

SMILES	PI5P4Ka inh	POLI inh	Pol beta inh	Pol eta inh	Pol kappa inh	WRN helicase inh
O=C(Nc1ccc(F)cc1F)c1ccc(COc2c(F)c(F)cc(F)c2F)o1	·	-11%	?	-3%	0%	-21%
O=C(Nc1ccc2oc(-c3ccccc3)nc2c1)c1ccc2c(c1)OCCO2	·	-8%	35%	-14%	-16%	-7%
COc1ccc(-c2cc(C(=O)O)n(Cc3ccccc3)n2)cc1	·	8%	0%	-14%	-12%	·
COc1cccc(-c2cc(=O)[nH][nH]2)c1	-3	?	2%	-6%	-2%	5%
CC(C)(C)NC(=O)Cn1cc(S(=O)(=O)Cc2ccccc2Cl)c2ccccc21	·	19%	-11%	-2%	1%	·
CN(C)/C=C/C1=C([N+](=O)[O-])C(c2cccc([N+](=O)[O-])c2)NC(=O)N1 (centres undefined)	-83*	?	-13%	?	-40%	-36%
Cc1cccc(C(=O)NCC(c2ccco2)S(=O)(=O)c2cccs2)c1 (centres undefined)	·	17%	24%	-13%	-7%[60.1 µM]	·
COc1cccc(CN(C)Cc2cc(=O)oc3cc(O)c(Cl)cc23)c1	-78*	-25%	0%	-5%	-19%	-1%
Cc1cccc(Nc2c3c(nc4nncn24)CCC3)c1C	·	20%	15%	-5%	4%	·
CCOCCCn1c(=N)c(C(N)=S)cc2c(=O)n3cccc(C)c3nc21	·	?	-23%	-5%	0%	-27%
CCOc1ccc(OCC)c(NC(=O)C2CCCN(S(=O)(=O)c3cc(Br)cc4c3N(C(=O)CC)CC4)C2)c1 (centres undefined)	·	89µM*	0%	-4%	-24%	·
O=C(O)CC1(CC(=O)Nc2ccccc2N2CCOCC2)CCCC1	-4	28%	10µM*	-16%	-3%	7%
Cc1ccc(/C=C/C(=O)N2CCN(S(=O)(=O)c3ccc(C)c(C)c3)CC2)o1	-74*	?	-3%	-18%	-5%	?
N#CCC(=O)Nc1ccc(C(=O)OCC(=O)NC(=O)Nc2ccc3c(c2)OCCO3)cc1	?	?	·	45µM*	-16%	?
O=C(O)CN1C(=O)/C(=C\c2ccccc2OCc2ccc(F)cc2)SC1=S	-30	?	?	?	-27%	-10%[11.6 µM]
Cc1ccc(S(=O)(=O)CCC(=O)c2cccc([N+](=O)[O-])c2)cc1	?	84%	8%	-4%	-12%	14µM*
O=[N+]([O-])c1ccc(C[n+]2cccc3ccc4cccnc4c32)cc1	-58*	77%	?	-25%	3%	-8%
CCOC(=O)c1cnc2c(ccc3ccccc32)c1Nc1cccc(C(F)(F)F)c1	·	40%	-2%	?	-30%	·
O=C(O)C1Cc2ccccc2CN1C(=O)CCl (centres undefined)	3	149%	-9%	?	-17%	1%[11.6 µM]
COc1ccc2c(c1)O/C(=C\c1ccco1)C2=O	-14	22%	?	-7%	-26%	-17%
S=c1[nH]c(=S)c2[nH]cnc2[nH]1	·	79µM*	·	·	-11%	·
COc1ccc(CCNC(=O)/C=C/c2ccco2)cc1OC	11	?	11%	2%	-21%	-7%
CN1/C(=C\C=O)C(C)(C)c2ccccc21	-6	61%	5%	-4%	-2%	0%
COc1ccc(-c2ccc(SCC(=O)NCc3ccco3)nn2)cc1OC	-3	-37%	8%	?	?	-31%
COc1cc(NC(=O)C2CC(c3c(F)cccc3Cl)=NO2)c(OC)cc1Cl (centres undefined)	16	76%	25%	-23%	-1%	-4%
SMILES	PI5P4Ka inh	POLI inh	Pol beta inh	Pol eta inh	Pol kappa inh	WRN helicase inh
CS(=O)(=O)c1sc(C#N)c2c1C(=O)CC(c1ccccc1)C2 (centres undefined)	-3	?	6%	?	-12%	40µM*
N#CC(C#N)=C(N)/C(C#N)=C/c1ccc(O)cc1	·	-10%[58.9 µM]	20%[57.1 µM]	-11%[57.1 µM]	-15%[60.1 µM]	·
COc1cc(/C=N/NC(=O)c2ccc3nc[nH]c3c2)cc(OC)c1OC(C)=O	-8	·	·	9%	·	21%
Cc1[nH][nH]c(=O)c1C(c1cc(Br)ccc1O)c1c(C)[nH][nH]c1=O	-13	-13%	-29%	1%	-5%	-12%
O=C(NCCc1csc(-c2ccc(F)cc2)n1)c1cccs1	·	5%	?	-15%	-7%[60.1 µM]	·
COc1cccc(NC(=O)Cn2nnc(-c3nc(-c4ccccc4)no3)c2N)c1	·	89µM*	18µM*	-4%	-11%[60.1 µM]	·
CCCCN(CCC(=O)O)c1ccc(/C=C/c2ccnc3ccccc23)cc1	·	17%	·	·	-5%	·
C#CCOCCOCCOCCNc1nc(N2CCN(C(=O)[C@H](CCCN=C(N)N)n3cc(C(N)[C@H](C)CC)nn3)CC2)nc(N2CCN(C(=O)[C@H](CCCN=C(N)N)n3cc(C(N)[C@@H](C)CC)nn3)CC2)n1 (some centres undefined)	-61*	?	·	-5%	4%	-32%
CCOc1ccccc1Nc1nc(-c2cccc(Cl)c2)c2c(n1)-c1ccccc1OC2	·	-18%	40µM*	-13%	89µM*	·
CC(=O)c1cccc(NS(=O)(=O)c2cccc(S(=O)(=O)c3ccc(Br)cc3)c2)c1	·	-4%	?	-27%	-8%	·
O=C(O)c1cc(Cl)c2c(c1)[C@@H]1C=CC[C@@H]1[C@H](c1ccc(S(=O)(=O)N3CCOCC3)cc1)N2	-53*	?	32µM*	28µM*	?	28µM*
Cc1nc2c(C(=O)NCc3ccccc3Cl)c[nH]n2c(=O)c1Cc1cccc(Cl)c1	·	56µM*	56µM*	?	-42%	·
COc1ccc(/C=N/Nc2nc(=O)[nH]nc2C)cc1[N+](=O)[O-]	6	38%	-7%	-2%	-16%	-10%
Cc1cccc2cc3c(nc12)SC(=NCC1CCCO1)N(Cc1ccco1)C3 (centres undefined)	-55*	?	-29%	45µM*	?	?
COc1cc(C[C@@H](C)[C@@H](C)Cc2ccc(O)c(OC)c2)ccc1O	10	2%	·	-11%	-11%	-6%
CC(C)(C)c1ccc(C(=O)C[n+]2ccccc2Cl)cc1	·	-26%	·	·	-29%	·
COc1ccc(-c2oc3ncnc(NCCCN(C)C)c3c2-c2ccc(OC)cc2)cc1	-3	0%	?	-13%	-5%[60.1 µM]	-12%[11.6 µM]
Cc1nc(C)c(-c2csc(Nc3ccc(N)cc3)n2)s1	0	-6%	-28%	-22%	-16%	-8%
Cc1ccc(C)c(Nc2nn3c(=O)c4ccc(C(=O)NCc5cccs5)cc4nc3s2)c1	·	-10%	11µM*	?	4%[60.1 µM]	·
CN(C)S(=O)(=O)c1cccc(NC(=O)c2cc3c(=O)n4ccccc4nc3s2)c1	-1	1%	12%	-5%	-5%	-30%[57.1 µM]
CC1=CC(C)(C)N2C(=O)C(=Nc3ccc(O)cc3)c3cccc1c32	?	7.9µM*	0%	20µM*	-27%	?
CCOc1ccc2nc3cc(N=Nc4ccc(N)nc4N)ccc3c(N)c2c1	?	?	·	45µM*	?	?
